This is part of a sample that, as a whole, favours compounds with a hit. Of some 83,000 tested, about 20% had one in any assay.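 How to read the values: 0–100, growth inhibition (40 = 60% inhibited); 0, no net growth; -100 to 0, cell death (-40 = 40% of starting cells died; -100 = all dead).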 Calls of active or inactive are those of the source. The calls were made as follows: active = growth percent below 10; inactive = the rest.
Tests used:
Assay in all cases: NCI-60 one-dose screen, 48 h (100 = growth as untreated, 0 = no growth, -100 = all killed)
[1] = system: NCI-H23 lung; conditions: 10 µM unless noted
[2] = system: NCI-H322M lung; conditions: 10 µM unless noted
[3] = system: HOP-62 NSCLC; conditions: 10 µM unless noted
[4] = system: NCI-H460 lung; conditions: 10 µM unless noted
[5] = system: HOP-92 NSCLC; conditions: 10 µM unless noted
[6] = system: NCI-H522 lung; conditions: 10 µM
[7] = system: A549/ATCC NSCLC; conditions: 10 µM unless noted
[8] = system: 786-0 renal; conditions: 10 µM unless noted
[9] = system: DU-145 prostate; conditions: 10 µM unless noted
[10] = system: K-562 leukemia; conditions: 10 µM unless noted
[11] = system: MALME-3M melanoma; conditions: 10 µM unless noted
[12] = system: MDA-MB-231 breast; conditions: 10 µM unless noted
[13] = system: RXF 393 renal; conditions: 10 µM unless noted
[14] = system: SF-268 CNS; conditions: 10 µM unless noted
[15] = system: SF-295 CNS; conditions: 10 µM unless noted
[16] = system: SF-539 CNS; conditions: 10 µM unless noted
[17] = system: UACC-257 melanoma; conditions: 10 µM unless noted
[18] = system: M14 melanoma; conditions: 10 µM unless noted

Measured: growth

N#Cc1c(-c2cccc(F)c2)cc(-c2ccc(Br)s2)[nH]c1=O
inactive: [1] 84.9% | [2] 87.9% | [3] 72.2% | [4] 38.6% | [5] 42.6% | [6] 35.7% | [7] 59.4% | [8] 96.3% | [9] 90.1% | [10] 24.5% | [11] 67.2% | [12] 79.7% | [13] 87.3% | [14] 83.1% | [15] 73.4% | [16] 83.6% | [17] 87.4% | [18] 39.8%

O=c1[nH]c(=S)c2c(n1CCCO)CCC2
inactive: [1] 99.8% | [2] 108% | [3] 104% | [4] 107% | [5] 109% | [6] 88.4% | [7] 100% | [8] 102% | [9] 108% | [10] 93.4% | [11] 92.9% | [12] 102% | [13] 113% | [14] 100% | [15] 102% | [16] 104% | [17] 96.7% | [18] 97%

Nc1cc2[nH]c(=O)c3ccccc3c2cc1Br
inactive: [1] 70.5% | [2] 86% | [3] 68.9% | [4] 67.3% | [5] 58.4% | [6] 90% | [7] 84.5% | [8] 104% | [9] 77% | [10] 95% | [11] 102% | [12] 53.2% | [13] 85.4% | [14] 86.3% | [15] 95.6% | [16] 74.6% | [17] 109% | [18] 83.3%

COc1c(O)c2c3c(c1OC)-c1ccccc1CC3N(S(=O)(=O)c1ccc(C)cc1)CC2 (stereo not given)
inactive: [1] 41.2% | [2] 53% | [3] 41.6% | [4] 23.3% | [5] 59.8% | [6] 19.9% | [7] 44.1% | [8] 75.8% | [9] 36.5% | [10] 23% | [11] 58.6% | [12] 52.7% | [13] 58.6% | [14] 55.1% | [15] 85.2% | [16] 41.2% | [17] 54.7% | [18] 31.2%

COc1ccc(OC)c(/C=C2\Oc3cc(O)ccc3C2=O)c1
inactive: [1] 96.1% | [2] 92.6% | [3] 101% | [4] 91.6% | [5] 98.2% | [6] 77.6% | [7] 98.8% | [8] 89.5% | [9] 77.5% | [10] 93.2% | [11] 76% | [12] 103% | [13] 80.5% | [14] 87.3% | [15] 98.6% | [16] 95.4% | [17] 103% | [18] 73.2%

CCN1CCN(c2nc3ccccc3c3c(=O)c4cc(F)ccc4sc23)CC1
inactive: [1] 85.6% | [2] 81.2% | [3] 73.2% | [4] 38.5% | [5] 40.2% | [6] 76.7% | [7] 58.4% | [8] 60.6% | [9] 66.4% | [10] 10.2% | [11] 90.9% | [12] 51.8% | [13] 47.3% | [14] 53.7% | [15] 93.2% | [16] 86% | [17] 78.7%

COC(=O)c1c2c(c(C)[n+]([O-])c1C)C(=O)C=C(NCc1cccc(OC)c1)C2=O
active: [1] -69.2% | [2] -19.6% | [3] -15.1% | [4] -41.6% | [5] -43.6% | [6] -54.7% | [7] -52.1% | [8] -3.41% | [9] -99.1% | [10] -23.6% | [11] -98.9% | [12] -17.4% | [13] -46.7% | [14] -16.1% | [15] -97.5% | [16] -92.3% | [17] -87.1% | [18] -83.4%

CCCCC1COc2cccc3c(SCC(=O)N(C)c4cccc5ccccc45)cc[n+]1c23 (stereo not given)
inactive: [1] 104% | [2] 110% | [3] 106% | [4] 107% | [5] 105% | [6] 83.5% | [7] 103% | [8] 98.3% | [9] 105% | [10] 88.4% | [11] 107% | [12] 110% | [13] 115% | [14] 112% | [15] 96.5% | [16] 96.7% | [17] 101% | [18] 82.8%

O=C(N/N=C/c1ccc(OC(F)F)c(OC2CCCC2)c1)c1cnn2c1NC(c1ccccc1)C2 (stereo not given)
inactive: [1] 97.5% | [2] 92.6% | [3] 84.9% | [4] 82.4% | [5] 80.6% | [6] 78.8% | [7] 73.8% | [8] 89.2% | [9] 85.7% | [10] 38.6% | [11] 108% | [12] 81.9% | [13] 76.9% | [14] 64.2% | [15] 80.3% | [16] 81% | [17] 88.2% | [18] 82.9%

O=C(CC(O)c1ccccc1)Nc1ccccn1 (stereo not given)
inactive: [1] 98.6% | [2] 93.3% | [3] 103% | [4] 112% | [5] 77% | [6] 96% | [7] 95.8% | [8] 102% | [9] 104% | [10] 84.1% | [11] 94.2% | [12] 104% | [13] 131% | [14] 103% | [15] 108% | [16] 97.6% | [17] 94.9% | [18] 99.7%

O=C(N/N=C(\CS(=O)(=O)c1ccccc1)c1cc2cc(Br)ccc2oc1=O)c1ccccc1
inactive: [1] 101% | [2] 104% | [3] 114% | [4] 99.7% | [5] 111% | [6] 94.9% | [7] 95.3% | [8] 106% | [9] 105% | [10] 112% | [11] 111% | [12] 94.2% | [13] 126% | [14] 98% | [15] 98.6% | [16] 101% | [17] 107% | [18] 106%

Cc1cccc2c(=O)c3c(sc12)c(NCCCN)nc1ccccc13
active: [3] 9.12% | [4] -52.7% | [9] -19.8% | [10] -34.6% | [12] -32.4% | [18] -19.7%
inactive: [1] 47.8% | [2] 43.2% | [5] 31.5% | [6] 13.2% | [7] 14.5% | [8] 52.9% | [11] 13.9% | [13] 31.5% | [14] 46.2% | [15] 68% | [16] 38.4% | [17] 81.9%

O=S(=O)(Nc1ccc(Cl)c(Cl)c1)c1ccc(-c2cnc(C3CC3)o2)cc1
active: [4] 4.29% | [6] 6.78% | [13] -19.4% | [16] -13.5%
inactive: [1] 39.6% | [2] 40.7% | [3] 24% | [5] 48% | [7] 25.5% | [8] 46.3% | [9] 15.3% | [10] 16.2% | [11] 53.3% | [12] 28.4% | [14] 47.7% | [15] 14.9% | [17] 63.1% | [18] 14.1%

CCCCOC(=O)C1OC(Oc2ccc3c(C)cc(=O)oc3c2)[C@@H](OC(C)=O)C(OC(C)=O)C1OC(C)=O (stereo not given in full)
inactive: [1] 99.9% | [2] 104% | [3] 98.7% | [4] 105% | [5] 98.3% | [6] 88.8% | [7] 96.3% | [8] 98.5% | [9] 104% | [10] 106% | [11] 89.1% | [12] 104% | [13] 106% | [14] 97.4% | [15] 96.1% | [16] 96% | [17] 93.9% | [18] 93.9%

O=C1CCC(N2Cc3c(C#CCCCNC(=O)c4cc5c(o4)C(=O)c4ccccc4C5=O)cccc3C2=O)C(=O)N1 (stereo not given)
active: [1] -80.1% | [2] -88.2% | [3] -65.3% | [4] -82% | [6] -61.2% | [9] -98.1% | [11] -97.6% | [12] -2.23% | [13] -15.4% | [14] -10.1% | [15] -87% | [16] -94.2% | [17] -79% | [18] -87.8%
inactive: [5] 52.3% | [7] 30% | [8] 49.7% | [10] 16.2%

CCCCCCCCCCCCCCn1c2ccccc2c2c3c(c4c5cc(OC)ccc5oc4c21)C(=O)NC3=O
inactive: [1] 103% | [2] 106% | [3] 117% | [4] 100% | [5] 106% | [6] 98% | [7] 103% | [8] 103% | [9] 111% | [10] 111% | [11] 115% | [12] 111% | [13] 122% | [14] 99.8% | [15] 104% | [16] 97% | [17] 102% | [18] 101%

COC(=O)c1c2c(c(C)[n+]([O-])c1C)C(=O)C=C(NCc1ccc(Cl)cc1)C2=O
active: [1] -35.7% | [2] -7.11% | [3] 2.25% | [4] 0.382% | [5] -27.9% | [6] -15.1% | [7] -16.5% | [8] 7.94% | [9] -83.7% | [10] 1.55% | [11] -95% | [12] -20.7% | [13] -31.7% | [14] 0.305% | [15] -59.7% | [16] -89.8% | [17] -84.7% | [18] -85.5%

Reference: PubChem BioAssay (NCI)
